IDE exosite inh: exo-site inhibitors of human IDE, primary screen, biochemical, fluorescence anisotropy, probe displacement. z-score at 20 µM. 17,000 tested, 6.3% active. purified IDE, FL-6b probe fluorescence polarization; stronger effect = lower value;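 active = z-score of -3 or lower, meaning strong loss of probe binding signal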;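 also: His-tagged human IDE residues 42-1019 made in E. coli with 30 nM FL-6b probe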
Target sequence (P14735 42-1019 limits assumed): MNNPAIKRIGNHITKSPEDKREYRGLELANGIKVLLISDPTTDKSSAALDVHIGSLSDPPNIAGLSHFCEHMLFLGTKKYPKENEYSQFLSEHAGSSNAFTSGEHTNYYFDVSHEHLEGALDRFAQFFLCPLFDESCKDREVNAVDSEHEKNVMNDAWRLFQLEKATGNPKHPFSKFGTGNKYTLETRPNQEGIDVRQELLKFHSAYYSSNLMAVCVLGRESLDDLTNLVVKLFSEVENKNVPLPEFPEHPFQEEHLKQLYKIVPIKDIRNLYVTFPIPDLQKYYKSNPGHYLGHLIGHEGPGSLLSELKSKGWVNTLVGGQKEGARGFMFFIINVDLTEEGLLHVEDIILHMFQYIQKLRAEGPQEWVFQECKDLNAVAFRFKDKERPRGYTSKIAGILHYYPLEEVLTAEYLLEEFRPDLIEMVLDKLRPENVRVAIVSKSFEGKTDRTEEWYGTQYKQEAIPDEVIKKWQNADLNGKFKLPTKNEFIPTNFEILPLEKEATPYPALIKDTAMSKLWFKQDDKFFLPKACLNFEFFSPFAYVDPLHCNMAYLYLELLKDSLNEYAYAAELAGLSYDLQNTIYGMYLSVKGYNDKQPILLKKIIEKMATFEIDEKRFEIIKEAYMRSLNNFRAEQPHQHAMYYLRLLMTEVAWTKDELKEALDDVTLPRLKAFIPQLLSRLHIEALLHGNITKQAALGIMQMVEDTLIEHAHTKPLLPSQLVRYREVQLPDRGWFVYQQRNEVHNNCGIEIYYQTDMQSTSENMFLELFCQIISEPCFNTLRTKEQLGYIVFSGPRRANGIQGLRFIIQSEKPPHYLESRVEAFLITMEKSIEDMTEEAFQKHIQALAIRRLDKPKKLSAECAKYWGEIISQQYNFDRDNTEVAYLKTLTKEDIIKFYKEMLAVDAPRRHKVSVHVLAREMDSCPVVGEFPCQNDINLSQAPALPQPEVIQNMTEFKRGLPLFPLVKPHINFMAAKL
The depositor's hits bear a star. The entries come from a sample that favours hits as a whole.

SMILES	IDE exosite inh
OC[C@H]1[C@@H](c2ccc(-c3ccccc3F)cc2)[C@H]2CN(Cc3cncnc3)CCCCN21	-3.2*
CN1C(=O)c2cc(NC(=O)Nc3ccccc3Cl)ccc2OC[C@H]2O[C@@H](CC(=O)O)CC[C@@H]21	-0.65
O=C(C[C@@H]1CC[C@@H](NC(=O)c2cccnc2)[C@H](CO)O1)NCc1ccc(Cl)c(Cl)c1	-0.58
N#C[C@H]1[C@@H](c2ccccc2C2=CCCC2)[C@@H](CO)N1S(=O)(=O)c1ccccc1	5.1
O=C(C[C@H]1CC[C@H]2NC[C@H](O)COC[C@@H]2O1)NCc1ccc2c(c1)OCO2	0.76
CCS(=O)(=O)N1CC(=O)N2[C@H](CO)[C@@H](c3ccc(-c4ccccc4F)cc3)[C@@H]2C1	-11*
O=C(CC1CC1)N1CC2(C1)[C@@H](c1ccccc1)[C@@H](CO)N2Cc1ccccn1	0.79
CCCC#Cc1ccc([C@@H]2[C@H](CO)N3CCCCN(S(C)(=O)=O)C[C@@H]23)cc1	-1.6
O=C(Nc1ccccc1)N1CCCCN2[C@H](CO)[C@@H](c3ccc(C#Cc4ccccc4)cc3)[C@@H]2C1	-0.7
COc1ccc(S(=O)(=O)N2[C@@H]3CNC[C@H]2C3c2ccc(-c3cccc(OC)c3)cc2)cc1 (stereo partly drawn)	3.4
Cc1ccccc1-c1ccc([C@@H]2[C@@H](CO)N3CCCCN(C(=O)c4cccnc4)C[C@@H]23)cc1	-8*
OC[C@@H]1[C@H](c2ccc(/C=C/c3ccccc3)cc2)[C@H]2CN(Cc3cncnc3)CCCCN12	-4.4*
CCCNC(=O)N1CC2(CCN(Cc3nccs3)CC2)c2c([nH]c3cc(OC)ccc23)[C@@H]1CO	-2.3
N#C[C@@H]1[C@@H](c2ccc(-c3cccc(F)c3)cc2)[C@H](CO)N1C(=O)NC1CCCC1	-0.99
Cc1ccccc1-c1ccc([C@@H]2[C@H]3CN(C(=O)Nc4ccc(F)cc4)CCCCN3[C@H]2CO)cc1	-0.34
CCC(=O)N1CC(=O)N2[C@H](CO)[C@@H](c3ccc(-c4ccccc4C)cc3)[C@H]2C1	-4*
N#C[C@@H]1[C@H](c2ccc(C3=CCCCC3)cc2)[C@@H](CO)N1C(=O)Cc1ccncc1	7.6
C/C=C/c1ccc([C@@H]2[C@H](CO)N3C(=O)CN(S(=O)(=O)c4cccc(F)c4)C[C@@H]23)cc1	2.1
O=C(NC[C@H]1N[C@@H](CO)[C@H]1c1ccc(-c2ccccc2F)cc1)c1ccccn1	-2.5
COc1ccc(C#Cc2ccc([C@@H]3[C@@H](CO)N4C(=O)CN(C(=O)c5ccncc5)C[C@H]34)cc2)cc1	3.3
OC[C@@H]1[C@H](c2ccc(-c3ccccc3F)cc2)[C@H]2CN(Cc3cncnc3)CCCCN12	-1.7
COCC(=O)NC[C@H]1[C@H](c2ccc(-c3ccccc3)cc2)[C@@H](CO)N1C(C)=O	2
CCCC(=O)N1CC2(CCN(S(=O)(=O)CC)CC2)c2c(n(C)c3cc(OC)ccc23)[C@@H]1CO	-1.1
CN(C)CC(=O)N1[C@H](C#N)[C@@H](c2ccc(/C=C/c3ccccc3)cc2)[C@H]1CO	-5.4*
CCS(=O)(=O)Nc1ccc2c(c1)C(=O)N(C)[C@@H]1CC[C@@H](CC(=O)N[C@@H]3CCN(Cc4ccccc4)C3)O[C@H]1CO2	-0.92
SMILES	IDE exosite inh
COc1cccc(C#Cc2ccc([C@@H]3[C@H]4CN(C(=O)c5ccccc5)CC(=O)N4[C@H]3CO)cc2)c1	3.7
COc1ccc(CN(C)C[C@H]2OCCCC[C@H](C)Oc3ccc(NC(=O)C4CCCCC4)cc3C(=O)N([C@@H](C)CO)C[C@H]2C)cc1	0.67
CC(C)NC(=O)NC[C@H]1[C@H](c2ccccc2)[C@H](CO)N1C(=O)c1ccccc1	5
O=C(NC[C@@H]1N[C@@H](CO)[C@@H]1c1ccccc1)C1CC1	3.8
CN1C(=O)c2cc(NC(=O)Nc3ccc(Cl)cc3)ccc2OC[C@H]2O[C@H](CC(=O)NCCN3CCCCC3)CC[C@H]21	-1.8
COCC(=O)N1CC2(C1)CN(Cc1cccc(F)c1)[C@H](CO)c1c2c2ccc(OC)cc2n1C	-2.5
CCS(=O)(=O)N1CC2(CN(Cc3ccccc3F)[C@@H](CO)c3[nH]c4cc(OC)ccc4c32)C1	-0.44
CCC(=O)N1CCCCN2[C@H](CO)[C@@H](c3ccc(C#CCOC)cc3)[C@@H]2C1	2.4
CN(C)C(=O)c1cccc(-c2ccc([C@@H]3[C@H]4CN(C(=O)C5CCC5)CCCCN4[C@H]3CO)cc2)c1	3.6
Cn1cnc(S(=O)(=O)N2CCCCN3[C@H](C2)[C@H](c2ccc(-c4ccccc4F)cc2)[C@@H]3CO)c1	1.3
COc1ccc(-c2ccc([C@@H]3[C@@H](CO)N4C(=O)CN(C(=O)c5ccc6c(c5)OCO6)C[C@H]34)cc2)cc1	0.31
CCC(=O)N1CC(=O)N2[C@@H](CO)[C@H](c3ccc(C#Cc4cccc(OC)c4)cc3)[C@@H]2C1	-9.1*
N#C[C@@H]1[C@H](c2ccc(C#CC3(O)CCCC3)cc2)[C@@H](CO)N1C(=O)C1CC1	2.2
COCC(=O)N1CCCCN2[C@H](CO)[C@@H](c3ccc(-c4cccc(C)c4)cc3)[C@@H]2C1	-5.3*
OC[C@@H]1[C@@H](c2ccc(C#Cc3ccccc3F)cc2)[C@@H]2CN(Cc3cncnc3)CCCCN12	-6.3*
O=C(Nc1ccccc1)N1CCCCN2[C@H](CO)[C@H](c3ccc(C#Cc4ccccc4)cc3)[C@@H]2C1	-3.4*
COC(=O)C[C@@H]1CC[C@@H]2[C@@H](COc3ccc(NC(=O)Nc4c(C)noc4C)cc3C(=O)N2C)O1	-0.47
CCCC(=O)Nc1ccc2c(c1)OC[C@@H](C)N(C(=O)c1cccnc1)C[C@@H](C)[C@H](OC)CN(C)C2=O	0.24
CCC(=O)N1[C@H](CO)[C@H](c2ccc(-c3cccc(F)c3)cc2)[C@H]1CNC(C)=O	0.97
CCCNC(=O)NC[C@H]1[C@@H](c2ccc(C3=CCCCC3)cc2)[C@@H](CO)N1C(C)=O	2.3
Cc1ccccc1S(=O)(=O)N1CCCCN2[C@H](C1)[C@@H](c1ccc(-c3cccnc3)cc1)[C@@H]2CO	-3*
O=C1CN(Cc2ccc(F)cc2)C[C@@H]2[C@H](c3ccc(Br)cc3)[C@@H](CO)N12	3.8
O=C(NC[C@H]1N[C@H](CO)[C@@H]1c1ccc(-c2cncnc2)cc1)C1CCCCC1	-0.6
COc1ccc(C#Cc2ccc([C@@H]3[C@@H](CO)N4CCCCN(S(=O)(=O)c5ccccc5)C[C@H]34)cc2)cc1	5.6
CN(C)CC(=O)N1C[C@@H]2N[C@H](C1)C2c1ccc(-c2ccncc2)cc1 (stereo partly drawn)	-1.2
SMILES	IDE exosite inh
OC[C@H]1[C@@H](c2ccc(-c3ccccc3)cc2)[C@@H]2CN(CCC(F)(F)F)CCCCN12	-0.54
N#C[C@@H]1[C@@H](c2ccccc2-c2cccc(F)c2)[C@H](CO)N1C(=O)CN1CCOCC1	0.92
Cc1ccccc1-c1ccc([C@@H]2[C@H]3CN(C(=O)Cc4ccccn4)CC(=O)N3[C@H]2CO)cc1	-18*
O=S(=O)(Cc1ccccc1)N1CCCCN2[C@H](C1)[C@@H](c1ccc(-c3ccccc3)cc1)[C@@H]2CO	-0.2
CCS(=O)(=O)N1[C@H](C#N)[C@@H](c2ccc(C#CC(C)C)cc2)[C@H]1CO	0.077
COc1cccc(S(=O)(=O)N2C[C@H](O)COC[C@@H]3O[C@H](CC(=O)NCCCN4CCOCC4)CC[C@H]32)c1	1
O=C(c1ccccc1)N1CC(=O)N2[C@H](C1)[C@@H](c1ccc(C#CC3CC3)cc1)[C@@H]2CO	2.1
O=C(C[C@@H]1CC[C@H]2NC[C@@H](O)COC[C@@H]2O1)N1CCc2ccccc2C1	-0.62
CN(C)CC(=O)N1[C@@H](C#N)[C@H](c2ccc(-c3ccccc3F)cc2)[C@@H]1CO	-4.5*
